This is an account of results in PubChem BioAssay AID1671190 (National Center for Advancing Translational Sciences (NCATS), 2021).

Out of some 580,000 compounds screened, about 6,100 (1.1%) were called active. Not shown: some 15% with an inconclusive outcome. The entries come from a sample that favours actives as a whole. Values without a mark were called inactive. The call rests on the fitted dose curve; in most records, active means well fitted inhibition curve with a large enough effect; inconclusive means small, poorly fitted or top-dose-only effect, or another doubt; inactive means no such curve, though single readings can be large or run the other way.
On the % scale 0 is the no-effect control and ±100 the full control effect; potency means the concentration at half of the fitted maximal effect.

The target in this assay is Polyunsaturated fatty acid lipoxygenase ALOX12 (Homo sapiens) (UniProt P18054). Description: Primary qHTS assay for inhibitors of human arachidonate 12S-lipoxygenase (ALOX12): Round 2. The note with it: purified 12hLO, xylenol orange hydroperoxide absorbance; series mostly up to 108 µM; activity change, negative = inhibition: at the top concentration. The text has this: Assay Provider: Theodore R. Holman Ph.D. University of California, Santa Cruz, California Human lipoxygenase 12hLO is a member of the closely related lipoxygenase family of enzymes which catalyze the site-specific oxidation of arachidonic acid to various hormone precursor molecules and as such is a candidate for drug development in a variety of disease areas, such as cancer and inflammation. Inhibition of 12hLO activity was screened by utilizing arachidonic acid as a substrate. The extent of hydroperoxide product formation was measured by a secondary chromogenic reaction in which xylenol orange (XO, Sigma-Aldrich, cat. number 39,818-7) reacts with the ferric ions produced from the reaction between the hydroperoxide and ferrous ions. The Fe (III)-XO complex is characterized with red-shifted absorbance at 560 nm. A purified preparation of human 12hLO was supplied by Dr. Holman laboratory, University of California, Santa Cruz.
Polyunsaturated fatty acid lipoxygenase ALOX12 (Homo sapiens), sequence (P18054 whole entry, looked up): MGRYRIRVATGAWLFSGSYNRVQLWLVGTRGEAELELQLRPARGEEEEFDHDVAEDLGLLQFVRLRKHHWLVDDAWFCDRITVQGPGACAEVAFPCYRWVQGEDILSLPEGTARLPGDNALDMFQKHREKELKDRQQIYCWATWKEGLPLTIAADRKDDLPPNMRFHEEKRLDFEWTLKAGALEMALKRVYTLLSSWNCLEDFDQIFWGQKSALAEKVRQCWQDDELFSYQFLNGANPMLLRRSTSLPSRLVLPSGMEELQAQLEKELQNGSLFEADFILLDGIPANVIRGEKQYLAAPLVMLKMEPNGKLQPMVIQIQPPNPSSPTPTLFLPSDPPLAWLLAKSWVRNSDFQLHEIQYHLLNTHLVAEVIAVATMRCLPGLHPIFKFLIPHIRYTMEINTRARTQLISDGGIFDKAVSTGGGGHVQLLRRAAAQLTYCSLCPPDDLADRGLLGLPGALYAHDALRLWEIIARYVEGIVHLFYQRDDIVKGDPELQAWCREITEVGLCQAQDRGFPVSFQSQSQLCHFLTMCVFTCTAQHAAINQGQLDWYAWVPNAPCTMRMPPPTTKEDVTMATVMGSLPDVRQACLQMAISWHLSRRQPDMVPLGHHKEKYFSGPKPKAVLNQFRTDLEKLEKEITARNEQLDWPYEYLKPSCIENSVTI
PROTOCOL TABLE SEQUENCE No. (e.g., 1, 2, 3, etc.); […] (e.g., Cells, Incubation, Reagent, etc.); VALUE; DESCRIPTION 1; Enzyme; 3 uL; 150 nM 12hLO enzyme solution dispensed in 1536-well Greiner black, clear bottom plates. 2; Compound; 23 nL; compounds and controls were added. 3; Incubate; 15 min; room temperature. 4; Substrate; 1 uL; 40 uM arachidonic acid (final concentration). 5; Incubate; 30 min; room temperature. 6; Reagent; 4 uL; Fe-XO solution was added to each well. 7; Incubation; 30 min; room temperature 8; Detector; absorbance; Read 1 at 405 nm absorbance using ViewLux (Perkin-Elmer) CCD imager. 9; Detector; absorbance; Read 2 at 573 nm absorbance using ViewLux (Perkin-Elmer) CCD imager. NOTES (numbers refer to sequence above) 1; 150 nM 12hLO (final concentration) in buffer solution (25 mM Hepes, 0.01% Triton X-100, pH 7.0) was dispensed in columns 1, 2, 5-48. Column 1 is neutral (100% activity). Buffer only was dispensed in columns 3 and 4 as no enzyme negative controls. The plates were covered with metal lids with gas-exchange holes. 2; Compounds were pin transferred via a Kalypsys Pin Tool (Wako USA) in column 5-48. Control compound was transferred in column 2, titration of nordihydroguaiaretic acid (NDGA, Sigma-Aldrich, N5023) with top concentration of 20 mM in DMSO then 1:3 dilution in duplicate. Dilution factor of 23 nL into 4 uL final assay volume. 3; Covered assay plates were incubated for 15 min at room temperature. 4; Substrate was added to start the reaction; 40 uM arachidonic acid (Sigma-Aldrich, St. Louis, MO) was dispensed throughout the plate. 6; Chromogenic detection reagent solution (divalent iron/xylenol orange, Fe-XO) was added to each well: 200 uM xylenol orange, 300 uM ferrous ammonium sulfate prepared freshly in 50 mM sulfuric acid. 8, 9; Two absorbance readouts were obtained at 405 nm and at 573 nm using a ViewLux high-throughput CCD plate imager (Perkin-Elmer). The 573 to 405 (Read 2 / Read 1) absorbance ratio was used to compute reaction progress.
In general terms: Quantitative high-throughput screening tests each substance at several concentrations.
As for `COc1cccc(/C=C2\Oc3cc(OS(=O)(=O)c4ccc(C)cc4)ccc3C2=O)c1OC`, the “activity change, negative = inhibition” value is 1.7%.
On to `COc1ccccc1-c1nnc(SCC(N)=O)o1`, for which the “activity change, negative = inhibition” value was -10.9%.
For the compound `COCCn1c(SCc2cccc(Br)c2)nnc1-c1ccccc1`, the “activity change, negative = inhibition” value was 0.725%.
`Cn1cc(-c2cnc3n[nH]c(-c4ccccc4)c3n2)cn1`: the “activity change, negative = inhibition” value is 24.5% [at 176 µM].
On to `CC(C)NC(=O)N1Cc2[nH]cnc2C[C@H]1c1nc(-c2ccc(Cl)cc2)no1`, for which the Potency was 14.1 µM (active).
Take `CCC1(C)Cc2c(sc3[nH]c(=S)n(Cc4ccccc4)c(=O)c23)CO1` (stereo unspecified): the Potency was 28.2 µM (active).
With `Cc1nn(-c2ccc(F)cc2)c(Oc2ccccc2F)c1CCC(=O)NCC1CCCO1` (stereo unspecified), the “activity change, negative = inhibition” value is 48.6%.
The same measure, in the same setting: under `c1ccc(-c2noc(-c3ccco3)n2)cc1` stands 1.51%.
With `N#CC1CCN(C(=O)c2nc(-c3ccc(Cl)cc3)c3ccccn23)CC1`, the “activity change, negative = inhibition” value is -3.2%.
Same read-out and setting: under `CC(C)(C)OC(=O)C(C#N)c1cnccn1` (stereo unspecified) stands 0.566%; under `COc1ccc2c(C)c(CCC(=O)N3CCN(C)CC3)c(=O)oc2c1`, -5.95%.
As to `FC(F)(F)c1cccc(N/N=C/c2ccccc2)c1`, the Potency was 3.55 µM (active).
On to `COc1cc(CNCCSc2nnnn2C)ccc1OCc1ccc(Cl)cc1Cl`, for which the Potency was 39.8 µM (active).
Consider `CCOC(=O)c1c(C)oc2ccc(N(C(=O)c3ccncc3)S(=O)(=O)c3ccc(CC)cc3)cc12`, for which the “activity change, negative = inhibition” value was 0%.
For the compound `O=C1Nc2ccc(-c3ccc(Cl)cc3)cc2C(=O)N2CC[C@H](NC(=O)N3CCOCC3)[C@@H]12`, the “activity change, negative = inhibition” value was -2.01%.
Take `CC(C)N(C(=O)COC(=O)/C=C/c1cccc2cccnc12)c1ccccc1`: the “activity change, negative = inhibition” value is -2.31%.
Take `COCCN1CCCC(c2[nH]ccc2C(=O)NCCc2c[nH]c3ccccc23)C1` (stereo unspecified): the “activity change, negative = inhibition” value is 8.73%.
On the same count and under the same terms, under `COc1cc(C2C(C(=O)c3ccco3)=C(O)C(=O)N2c2cc(C)on2)ccc1OCc1ccccc1` (stereo unspecified) stands -24.9%; under `Cc1ccc2cc(C)c(Nc3cccc(C)c3C)nc2c1`, 0.82%; under `COc1ccc(NC(=O)c2ccc(Br)o2)cc1NC(=O)c1ccccc1C`, -25.8%.
With `CCCCCCc1ccc(/C(C)=C\C(=O)O)cc1`, the “activity change, negative = inhibition” value was -0.714%.
Regarding `CCC(=O)Nc1ccccc1-c1nc2ccccc2n(CC(=O)Nc2ccc(NC(C)=O)cc2)c1=O`, the “activity change, negative = inhibition” value is -26.1%.
In the case of `COc1ccc(C(=O)N/N=C2\CCS(=O)(=O)c3ccc(F)cc32)cc1OC`, the “activity change, negative = inhibition” value is 11.9%.
Turning to `Cc1ccc(-n2ccc(C=O)c2)c(C)c1`, the “activity change, negative = inhibition” value was 9.12%.
Take `CCNc1nc(C(F)(F)F)c(C(=O)OCC)s1`: the “activity change, negative = inhibition” value was 40.4%.
With `O=S1(=O)CC(N2CCN(CCO)CC2)CN1Cc1cn(Cc2ccc(Cl)cc2)nn1` (stereo unspecified), the Potency was 25.1 µM (active).
Take `O=C(Oc1ccc2cc(-c3ccccc3)c(=O)oc2c1)N1CCOCC1`: the “activity change, negative = inhibition” value was -0.175%.
As for `Cc1[nH]c2ccccc2c1C(=O)C(=O)NC(C)CCc1ccccc1` (stereo unspecified), the “activity change, negative = inhibition” value is -38.1%.
Consider `CCC(Oc1ccc(Br)cc1)C(=O)O` (stereo unspecified), for which the “activity change, negative = inhibition” value was -20.7%.
Same read-out and setting: under `O=C1CCN(C(=O)C2CCN(C(=O)C3COc4ccccc4O3)CC2)CCCCCCN1` (stereo unspecified) stands 54.9%; under `COc1ccc(N2CCN(C(=O)CCNC(=O)c3ccc(Br)cc3)CC2)cc1`, -21.7%; under `Cc1cc(O)c(NC(=O)c2ccc(C)c([N+](=O)[O-])c2)cc1C`, -1.24%.
Regarding `CCOc1ccc(C(=O)N2CCC(c3n[nH]c(=O)n3-c3ccccc3)CC2)cc1OCC`, the “activity change, negative = inhibition” value was 25.8%.
For the compound `CCN(CC(=O)Nc1cc(Cl)ccc1C)C(=O)CSCc1ccccc1`, the “activity change, negative = inhibition” value was 5.18%.
Regarding `CCOc1ccc(-c2nc(CN3CCN(C(=O)Nc4ccccc4OC)CC3)c(C)o2)cc1`, the “activity change, negative = inhibition” value was -12%.
As to `CCOc1ccc(-n2c(N)c(C(=O)NCC3CCCO3)sc2=S)cc1` (stereo unspecified), the “activity change, negative = inhibition” value is -25.8%.
In the case of `COc1ccc2c(C)c(-c3cccc4ccccc34)c(=O)oc2c1`, the “activity change, negative = inhibition” value was -4.87%.
Turning to `CC1(C)CC(=O)C2=C(C1)OC1=C(C(=O)CC(C)(C)C1)C2c1ccc(-c2ccc3c(c2)COC3=O)o1`, the “activity change, negative = inhibition” value was -18.4%.
Still for that read-out and setting: for `CCOc1cc(C2/C(=C(/O)c3ccc(S(=O)(=O)N4CCCCC4)cc3)C(=O)C(=O)N2CCOC)ccc1O` (stereo unspecified) the value was -11.4%.
Turning to `CCc1c(C)sc(NC(=O)c2cccs2)c1C(N)=O`, the Potency was 20 µM (active).
On to `C/C(=N\NC(=S)NCc1ccccc1)C1CCCCC1`, for which the Potency is 39.8 µM (active).
Take `COCCCNC(=O)c1ccc(-c2c(C)noc2C)c2ccoc12`: the “activity change, negative = inhibition” value was 8.36%.
For the compound `O=C(NC1CCS(=O)(=O)C1)c1cc2sccc2n1Cc1ccccc1` (stereo unspecified), the “activity change, negative = inhibition” value was 6.34%.
For `CCCC(=O)C1C(=O)CC(c2ccc(OC)c(OC)c2)CC1=O` (stereo unspecified), the “activity change, negative = inhibition” value was 46.2%.
Consider `Cc1cccc(OCCn2c(CN3CCCCC3)nc3ccccc32)c1`, for which the “activity change, negative = inhibition” value was 5.02%.
`COc1ccc(Cl)cc1NC(=O)/C(C#N)=C/c1coc2ccc(Cl)cc2c1=O`: the “activity change, negative = inhibition” value was -20.8%.
In the case of `S=C(NCCc1ccc(Cl)cc1)Nc1ccc(Oc2ccccc2)cc1`, the Potency is 17.8 µM (active).
For `Oc1c(Cl)cc(Cl)c(Cl)c1Cc1c(O)c(Cl)cc(Cl)c1Cl`, the Potency is 7.08 µM (active).
`CC(=O)c1c(N2CCOCC2)nc(=S)n(Cc2ccccc2)c1C`: the “activity change, negative = inhibition” value was 0%.
In the case of `N#Cc1cccc(NC(=O)CSc2nnc(Cc3ccccc3)o2)c1`, the “activity change, negative = inhibition” value is -6.14%.
Turning to `O=C(NCCc1nc2ccccc2[nH]1)c1ccc(N2CCCN(Cc3cccc(F)c3)C2=O)cc1`, the “activity change, negative = inhibition” value was 5.35%.
